Pf Dd2 inh – blocks in vitro growth of P. falciparum Dd2; P. falciparum Dd2 growth, SYBR Green, 72 h; Potency, µM (titrated, usually from 28.9 µM), without a hit: top-dose activity, negative = inhibition, most hits filed as inhibitors; 120,000 compounds, 4.3% hits; active = well fitted inhibition curve with a large enough effect;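 note: plate controls were DMSO vehicle for no effect and reference drug for full effect; nearly all actives have a fitted effect of over 65% in size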
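Infected erythrocytes (Dd2, 0.3% parasitemia, 2.5% hematocrit final) are added to compound in RPMI-1640/Albumax II medium, grown 72 h at 37C in low oxygen, then lysed with saponin/Triton-X containing SYBR Green and read by fluorescence.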
Numbers without * were called inactive; i = inactive; [ ] = another dose, or the depositor's remark. The entries come from a sample that favours hits as a whole. Potency is the fitted concentration of half-maximal effect.

SMILES | Pf Dd2 inh
Cc1ccc(CNC(=O)c2ccc3c(c2)CN(Cc2ccc(N(C)C)cc2)CCO3)cc1 | -28%
CCC(=O)N1CCc2cc(Br)cc(S(=O)(=O)CCC(=O)Nc3ccc(C)c(F)c3)c21 | 5µM*
O=[S+]([O-])(Nc1cccnc1)c1ccc2c(c1)OCCN(Cc1ccncc1F)C2 | i
Cc1ncccc1C(=O)N1CCC(COc2ccc3c(cnn3CC[S+](C)(=O)[O-])c2)CC1 | -7%
O=C1CCN(C(=O)COc2ccccc2)CCCC(CO)CCN1 (stereo not given) | -4%
COc1ccc(NC(=O)N2CC(c3noc(-c4ccccc4)n3)C2)c(C)c1 | -5%
COc1ccc(-c2cn3c(n2)sc2cc(C(=O)NCCCN4CCCCC4)ccc23)cc1 | 1.1µM*
Cc1ccc(C)c(NC(=O)CN(CCc2ccccc2)S(=O)(=O)c2ccccc2)c1 | 7%
Cc1cccc2c(C3CCN(C(=O)c4c(Cl)cc(Cl)cc4Cl)CC3)c[nH]c12 | -17%
Cc1ccc(C)c(NC(=O)Cn2c(C)cc3nc4n(c(=O)c32)CCCC4)c1 | i
Cn1cc(CNc2ccc(-c3nc(CCCc4ccccc4)no3)cn2)cn1 | -20%
O=C(NCc1ccc(Cl)cc1)c1cc(S(=O)(=O)N2CCCCC2)c[nH]1 | 11µM*
CCCCCC(=O)Nc1nc2c(s1)C[C@@H]1[C@](C)(CO)[C@H](O)CC[C@@]1(C)[C@@H]2CC(=O)N[C@H](C)c1ccccc1 | 5µM*
O=C(c1ccc(F)cc1Cl)N1CCC(n2cc(-c3nc(C4CC4)no3)nn2)C1 (stereo not given) | 50%
COc1ccc(CN2CCC[C@H]2c2nc(-c3ccnc(N4CCOCC4)c3)no2)cc1 | -26%[44.1 µM]
COc1ccc(-n2c(SCC(=O)NC3CCCCC3)nc3c([nH]c4ccccc43)c2=O)cc1 | 10µM*
COCCn1c(COc2ccc3c(c2)ncn3C)nnc1C1CC(N)C1 (stereo not given) | -17%
CCCc1nc(C)cc(N2CCC(NCCc3ccc(Cl)cc3)CC2)n1 | 10µM*
OC1CCOC2(CCN(Cc3ccc4c(c3)CCO4)CC2)C1 (stereo not given) | 7%
COc1ccccc1NC(=O)c1sc2nc(N3CCOCC3)c3c(c2c1N)CC(C)(C)OC3 | -3%
CCS(=O)(=O)Nc1ccc(C2(C(=O)NC3CCCC3)CCCCC2)cc1 | -9%
CC(C)(C)OC(=O)N1CCC(c2c(C(=O)Nc3ccc4c(c3)OCO4)cnn2-c2ccc(F)cc2F)CC1 | 13µM*
COc1cccc(N2C(=O)NC(=NC3CCCC3)C23CCCN(Cc2ccc(N(C)C)cc2)C3)c1 (stereo not given) | 11µM*
Cc1ccc(CN2CC[C@H](c3nnc(-c4ccccc4)o3)C2)cc1 | 10µM*
C#CCN1C(=O)C(O)(CC(=O)c2ccc(OC)c(OC)c2)c2cc(Br)ccc21 (stereo not given) | -15%
SMILES | Pf Dd2 inh
Cc1cnc(CC2CCN(C(=O)NC(C)C)CC2)n1Cc1ccc(F)cc1 | i
CC1CCC2(CC1)NC(=O)N(CC(=O)N(C)C1CCCCC1)C2=O (stereo not given) | 16%
COCCN1C(=O)c2ccccc2C(C(=O)Nc2nncs2)C12CCCCC2 (stereo not given) | -21%
Cc1cc(C)n(Cc2ccc(C(=O)N3CCC(N4C[C@H](O)C[C@H]4C(=O)NC4CCCCC4)CC3)o2)n1 | 5µM*
O=C(NCCCN1CCCc2ccccc21)c1ccc(N2CC3CC(C2)[C@H]2CCCC(=O)N2C3)nc1 (stereo not given in full) | 11µM*
CCN1CC(c2ccccc2)CC2(CCN(C(=O)N3CCCC3)CC2)C1 (stereo not given) | -49%
CCOc1ccc(CCNC(=O)c2cc3c(=O)n(C)c4ccccc4c3s2)cc1OCC | i
Nc1n[nH]c(C(=O)N2C[C@@H](C(=O)O)[C@H](C3CC3)C2)c1Cl | 1%
O=c1[nH]c(C2CCCN([S+](=O)([O-])c3cccc(C(F)(F)F)c3)C2)nn1-c1ccccc1 (stereo not given) | -1%
COCCN1C(=O)c2cccn2CC1CNC(=O)CCc1ccccc1 (stereo not given) | -11%
COc1ccc(Nc2cc(C(=O)NCCc3ccccc3)c3ccccc3n2)cc1OC | 14%
CN(C)c1cc(N2CCCC(NS(C)(=O)=O)C2)ncn1 (stereo not given) | 42%[5.79 µM]
COc1cccc(CN2CC[C@@]3(O)CCNC[C@H]3C2)c1OCCCn1ccnc1 | 4µM*
Cc1cccc(NC(=O)Cn2c(C)cc3nc4n(c(=O)c32)CCCCC4)c1 | i
Cc1c(Cl)cccc1Nc1nn2c(=O)c3ccc(C(=O)NCCC4=CCCCC4)cc3nc2s1 | 4µM*
Cc1ccc2c(n1)N(C)[C@H](CO)CCN(Cc1ccc(F)cc1)C2 | -3%[44.1 µM]
COc1cccc(-c2cnc([C@@H]3COCCN3C3CCOCC3)[nH]2)c1 | 22%[44.1 µM]
CCOc1ccc(NC(=O)N2CCc3cc(OC)c(OC)cc3C2CNC(=O)CC(C)C)cc1 (stereo not given) | i
Cc1ccc(S(N)(=O)=O)cc1C(=O)N[C@H]1[C@@H]2CCO[C@@H]2[C@@H]1C1CCCC1 | 0%
CCC(=O)N1Cc2ccccc2CC2(CCCN2Cc2cccnc2)C1 (stereo not given) | 17%
Cc1ccc(C(=O)NCC2(C)CCOCC2)s1 | -12%
COCCNC(=O)c1ccc2c(c1)N(C)C(CC(=O)N(C)CC(C)C)CO2 (stereo not given) | -3%
CCOc1ccccc1CNC(=O)c1cccc2c1CCN2C(=O)CC | 10µM*
Cc1cccnc1NCCNc1nc(C(C)C)nc2c1cnn2C | -25%
CN(C)C[C@@H]1CN(c2ncccn2)C[C@H]1NC(=O)c1ccnn1C | 15%
SMILES | Pf Dd2 inh
COc1cccc(CC(=O)N2CCC([C@@H]3CNC[C@H]3CO)CC2)c1 | 25%
O=C(NC[C@H]1OC[C@@H](NCc2ccccn2)[C@@H]1O)c1cccs1 | -12%[44.1 µM]
Cc1noc(C)c1[S+](=O)([O-])N1CCCC(c2nn(-c3ccc(F)cc3)c(=O)[nH]2)C1 (stereo not given) | 9%
O=C(Nc1ccc(C(F)(F)F)cc1)C1CCCN(S(=O)(=O)c2cccc3cccnc23)C1 (stereo not given) | 11µM*
O=C1CC(c2ccccc2)N(C(=O)CNC(=O)c2n[nH]c3ccccc23)CCCCCN1 (stereo not given) | i
CCN1CCCC2(Cc3ccccc3CN(C(=O)CCNC(C)=O)C2)C1 (stereo not given) | 11%
CC(=O)N1CC2(CCN(C3COC3)CC2)Cc2ccccc21 | 108%
O=C(C1CCOCC1)N1CCC(Oc2cccc(F)c2)C1 (stereo not given) | i
Cn1cc(CN2C[C@H](C(=O)Nc3ccc(F)cc3)C[C@@H]2c2cccc(C(F)(F)F)c2)cn1 | i
O=C(NC[C@H]1O[C@H](Cc2cc(CN3CCOCC3)on2)CC[C@@H]1O)c1cccc(F)c1 | -15%[44.1 µM]
CC(C)N1C[C@H](O)C[C@H]1c1nnc2n1CCN(C(=O)Cc1ccccc1)CC2 | 14%
O=c1[nH]c(C2CCN(Cc3cccs3)CC2)nc2ccc(F)cc12 | -6%
CSCc1noc(Cn2nc(-c3ccccc3)c3ccccc3c2=O)n1 | -18%
CCc1nc2c(c(-c3ccc(Cl)cc3)n1)CCN(Cc1ccnn1C)CC2 | i
CCN1c2cc(C(=O)N3CCN(c4ccc(F)cc4)CC3)ccc2C(=O)N2CCCCC21 (stereo not given) | -11%
CN(C)C(=O)N1CCCC(c2nc(-c3ccccc3)no2)CCNC(=O)CC1 (stereo not given) | 7%
CCOC(=O)C1=C(C)N=C2SC=C(CC(=O)N3CCCC3)N2C1c1cc(OC)cc(OC)c1 (stereo not given) | -7%
COc1cccc(NS(=O)(=O)c2ccc3[nH]c4c(c3c2)CCCCCC4)c1 | -27%
CN1CCC(NC[C@H]2COCc3nc4cccnc4n32)CC1 | -13%[44.1 µM]
COc1ccccc1NC(=O)N1CCCC(Cn2c(C3CC3)nc3cccnc32)C1 (stereo not given) | -14%
Cn1nccc1C(=O)N1CC(N(C2CCOCC2)S(C)(=O)=O)C1 | -5%
